Experimental data taken from PubChem BioAssay AID1159580 (chemical genetic matrix, 2015).
Several values for one entry are separate records, joined by “and”; a condition that tells them apart may be missing. Equal values may be shown once. Among all 5,500 compounds or so, about 2,000 (36%) were called active. Inconclusive results (about 18%) are left out. The list shows a part of the results. A number with no mark means an inactive call. Cut-off read from the data, not from the text of the source: active = normalized growth mostly below about 0.91 (no sharp cut-off); inconclusive = no clear call, values can overlap the other calls; inactive = mostly above about 0.92.

Assay: chemical genetic growth profiling, strain panel (AID 1159580);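 note: tested at 20 µM; growth read once vehicle control cultures reached saturation at 30 °C; 1 = growth at the plate median or of vehicle wells; lower values mean less growth of the strain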
Details: S. cerevisiae deletion strains, growth OD

COc1c2occc2cc2ccc(=O)oc12
normalized growth (locus YAL013W, strain DEP1, hits give low values): 0.992 | normalized growth (locus YAL021C, strain ccr4, hits give low values): 0.966 | normalized growth (locus YAL026C, strain drs2, hits give low values): 0.954 | normalized growth (locus YAL030W, strain snc1, hits give low values): 0.975 | normalized growth (locus YBL061C, strain skt5, hits give low values): 0.973 | normalized growth (locus YBR009C, strain hhf1, hits give low values): 0.878 (active) | normalized growth (locus YBR021W, strain FUR4, hits give low values): 1.08 | normalized growth (locus YBR023C, strain chs3, hits give low values): 0.926 | normalized growth (locus YBR171W, strain sec66, hits give low values): 0.945 | normalized growth (locus YBR229C, strain ROT2, hits give low values): 1.01 | normalized growth (locus YBR231C, strain swc5, hits give low values): 1.03 | normalized growth (locus YBR279W, strain paf1, hits give low values): 0.98 | normalized growth (locus YCL011C, strain gbp2, hits give low values): 0.88 (active) | normalized growth (locus YCL016C, strain dcc1, hits give low values): 0.888 (active) | normalized growth (locus YCL029C, strain bik1, hits give low values): 0.976 | normalized growth (locus YCL061C, strain MRC1, hits give low values): 0.931 | normalized growth (locus YCL069W, strain vba3, hits give low values): 0.96 | normalized growth (locus YCR088W, strain abp1, hits give low values): 0.998 | normalized growth (locus YDL005C, strain med2, hits give low values): 0.987 | normalized growth (locus YDL035C, strain GPR1, hits give low values): 0.956 | normalized growth (locus YDL040C, strain nat1, hits give low values): 0.995 | normalized growth (locus YDL074C, strain BRE1, hits give low values): 0.908 | normalized growth (locus YDL101C, strain DUN1, hits give low values): 0.958 | normalized growth (locus YDL134C, strain PPH21, hits give low values): 0.997 | normalized growth (locus YDL185W, strain tfp1, hits give low values): 0.928 | normalized growth (locus YDL192W, strain arf1, hits give low values): 0.969 | normalized growth (locus YDR001C, strain nth1, hits give low values): 0.983 | normalized growth (locus YDR069C, strain doa4, hits give low values): 0.964 | normalized growth (locus YDR101C, strain arx1, hits give low values): 0.993 | normalized growth (locus YDR137W, strain rgp1, hits give low values): 0.954 | normalized growth (locus YDR150W, strain NUM1, hits give low values): 0.952 | normalized growth (locus YDR159W, strain sac3, hits give low values): 1.02 | normalized growth (locus YDR162C, strain NBP2, hits give low values): 0.931 | normalized growth (locus YDR195W, strain ref2): 1.17 [resistant] (active) | normalized growth (locus YDR297W, strain sur2, hits give low values): 0.978 | normalized growth (locus YDR318W, strain mcm21, hits give low values): 0.953 | normalized growth (locus YDR334W, strain swr1, hits give low values): 0.919 | normalized growth (locus YDR335W, strain msn5, hits give low values): 0.982 | normalized growth (locus YDR388W, hits give low values): 0.985 | normalized growth (locus YDR392W, strain spt3, hits give low values): 0.852 | normalized growth (locus YDR502C, strain sam2, hits give low values): 0.957 | normalized growth (locus YEL003W, strain gim4, hits give low values): 0.988 | normalized growth (locus YEL037C, strain rad23, hits give low values): 0.944 | normalized growth (locus YEL061C, strain CIN8 (second series), hits give low values): 0.981 | normalized growth (locus YEL061C, strain CIN8, hits give low values): 0.999 | normalized growth (locus YER015W, strain faa2, hits give low values): 0.965 | normalized growth (locus YER016W, strain bim1, hits give low values): 1 | normalized growth (locus YER110C, hits give low values): 0.948 | normalized growth (locus YER111C, strain swi4, hits give low values): 0.973 | normalized growth (locus YER155C, strain BEM2 (second series), hits give low values): 0.866 | normalized growth (locus YER155C, strain BEM2, hits give low values): 1.03 | normalized growth (locus YER167W, strain BCK2, hits give low values): 0.982 | normalized growth (locus YFR010W, strain ubp6, hits give low values): 0.94 | normalized growth (locus YGL078C, strain dbp3, hits give low values): 0.99 | normalized growth (locus YGL086W, strain mad1, hits give low values): 0.961 | normalized growth (locus YGL167C, strain pmr1, hits give low values): 0.998 | normalized growth (locus YGL173C, strain kem1, hits give low values): 0.973 | normalized growth (locus YGL227W, strain vid30, hits give low values): 0.988 | normalized growth (locus YGL240W, strain doc1, hits give low values): 0.99 | normalized growth (locus YGL248W, strain PDE1, hits give low values): 0.999 | normalized growth (locus YGL253W, strain hxk2, hits give low values): 0.942 | normalized growth (locus YGR078C, strain PAC10, hits give low values): 0.922 | normalized growth (locus YGR135W, strain pre9, hits give low values): 0.935 | normalized growth (locus YGR229C, strain SMI1, hits give low values): 0.948 | normalized growth (locus YGR252W, strain gcn5, hits give low values): 0.817 | normalized growth (locus YHR013C, strain ard1, hits give low values): 0.935 | normalized growth (locus YHR027C, strain rpn1, hits give low values): 0.956 | normalized growth (locus YHR030C, strain SLT2, hits give low values): 0.995 and 1.02 | normalized growth (locus YHR079C, strain IRE1 (second series), hits give low values): 0.992 | normalized growth (locus YHR079C, strain IRE1, hits give low values): 1.03 | normalized growth (locus YHR094C, strain hxt1, hits give low values): 0.988 | normalized growth (locus YHR129C, strain ARP1, hits give low values): 0.996 | normalized growth (locus YHR142W, strain chs7, hits give low values): 0.856 (active) | normalized growth (locus YHR200W, strain rpn10, hits give low values): 0.928 | normalized growth (locus YIL066C, strain RNR3, hits give low values): 0.933 | normalized growth (locus YIL073C, strain SPO22, hits give low values): 0.865 | normalized growth (locus YIL125W, strain kgd1, hits give low values): 1 | normalized growth (locus YIR030C, strain dcg1, hits give low values): 0.998 | normalized growth (locus YJL092W, strain hpr5, hits give low values): 0.917 (active) | normalized growth (locus YJL095W, strain BCK1 (second series), hits give low values): 0.982 | normalized growth (locus YJL095W, strain BCK1, hits give low values): 0.911 and 1.02 | normalized growth (locus YJL115W, strain asf1, hits give low values): 0.943 | normalized growth (locus YJL129C, strain trk1, hits give low values): 0.987 | normalized growth (locus YJL134W, strain LCB3, hits give low values): 0.985 | normalized growth (locus YJL154C, strain vps35, hits give low values): 0.984 | normalized growth (locus YJL164C, strain tpk1, hits give low values): 0.945 | normalized growth (locus YJL166W, strain qcr8, hits give low values): 0.943 | normalized growth (locus YJL168C, strain set2, hits give low values): 0.985 | normalized growth (locus YJL187C, strain SWE1 (second series), hits give low values): 0.974 | normalized growth (locus YJL187C, strain SWE1, hits give low values): 0.976 | normalized growth (locus YJR043C, strain POL32, hits give low values): 0.953 | normalized growth (locus YJR066W, strain TOR1, hits give low values): 0.969
